The antibiotic and cytotoxicity screens of Wong et al. (2023)
The whole screen tested about 39,000 compounds, of which about 3,300 (8.5%) were called active. What follows is part of a selection rich in actives, with near analogues and random picks from the rest.

What follows are compounds tested on HepG2 (assay: cytotoxicity call (relative viability < 0.9)). Details: 10 µM.

Row | Structure (SMILES) | cytotoxicity call
1 | CC(C)NC(=O)Nc1ccc2c(c1)C(=O)N([C@H](C)CO)C[C@@H](C)[C@H](CN(C)Cc1ccccc1)OCCCC[C@@H](C)O2 | inactive
2 | C[C@H](CO)N1C[C@H](C)[C@H](CN(C)Cc2ccc(Oc3ccccc3)cc2)Oc2ccc(NC(=O)c3ccncc3)cc2C1=O | active
3 | COC(=O)CNC(=O)c1ccc(F)cc1 | inactive
4 | C[C@@H]1CN([C@H](C)CO)C(=O)Cc2cc(NC(=O)Nc3ccc4c(c3)OCO4)ccc2O[C@@H]1CN(C)Cc1ccc(-c2ccccc2)cc1 | active
5 | C[C@@H]1CN([C@@H](C)CO)C(=O)Cc2cc(NC(=O)C3CC3)ccc2O[C@H]1CN(C)C(=O)Nc1ccccc1 | inactive
6 | CN(C)CCOC(=O)COc1ccc(Cl)cc1.Cl | inactive
7 | Cc1cc(C(=O)Nc2cccc3c2O[C@@H](CN(C)Cc2ccc(Oc4ccccc4)cc2)[C@H](C)CN([C@@H](C)CO)C3=O)n(C)n1 | inactive
8 | Nc1ccccc1CO | active
9 | C[C@@H]1CN([C@H](C)CO)C(=O)c2cc(NC(=O)c3ccccc3)ccc2O[C@@H](C)CCCCO[C@H]1CN(C)C(=O)CCC(F)(F)F | inactive
10 | C=CCC[C@@H](Cc1ccc(F)cc1)C(=O)OC[C@H](Cc1c[nH]c2ccccc12)NC(=O)[C@@H](CC=C)CC(=O)N[C@H](CO)Cc1ccccc1 | inactive
11 | C[C@@H]1CCCCO[C@@H](CN(C)CC2CCCCC2)[C@@H](C)CN([C@@H](C)CO)C(=O)c2cc(NC(=O)CCC(F)(F)F)ccc2O1 | inactive
12 | CNCCCC12CCC(c3ccccc31)c1ccccc12.Cl | active
13 | C[C@@H]1CN([C@H](C)CO)C(=O)c2cc(-c3cccnc3)cnc2O[C@@H]1CN(C)C(=O)Nc1ccc2c(c1)OCO2 | inactive
14 | C[C@H](CO)N1C[C@H](C)[C@H](CN(C)C(=O)C2CCCCC2)OCCCC[C@H](C)Oc2ccc(NC(=O)C3CCCCC3)cc2C1=O | inactive
15 | COc1ccc(CN(C)C[C@@H]2OCCCC[C@H](C)Oc3ccc(NC(=O)Nc4ccccc4)cc3C(=O)N([C@@H](C)CO)C[C@@H]2C)cc1 | inactive
16 | C[C@H](CO)N1C[C@H](C)[C@H](CN(C)CC2CCCCC2)OCCCC[C@H](C)Oc2ccc(NC(=O)C3CCCCC3)cc2C1=O | inactive
17 | C[C@@H]1CN([C@@H](C)CO)C(=O)c2cccc(NC(=O)c3ccc(-c4nccs4)cc3)c2O[C@H]1CN(C)C(=O)Nc1ccccc1 | inactive
18 | O=C(C[C@H]1CC[C@H]2[C@@H](COC[C@@H](O)CN2C(=O)Nc2ccc(Cl)cc2)O1)NCCc1ccncc1 | active
19 | Cc1ccc(S(=O)(=O)N[C@@H]2CC[C@H](CC(=O)N3CCC(Cc4ccccc4)CC3)O[C@@H]2CO)cc1 | inactive
20 | C[C@@H]1CCCCO[C@H](CN(C)Cc2ccc(C(F)(F)F)cc2)[C@@H](C)CN([C@H](C)CO)C(=O)c2cc(NC(=O)C3CCCCC3)ccc2O1 | active
21 | CC(C)NC(=O)Nc1ccc2c(c1)C(=O)N([C@H](C)CO)C[C@@H](C)[C@H](CN(C)S(C)(=O)=O)OCCCC[C@H](C)O2 | inactive
22 | CN(C)C=C(C=[N+](C)C)c1[nH]ncc1N | inactive
23 | C[C@@H]1CN([C@H](C)CO)C(=O)c2cc(NC(=O)C3CCCCC3)ccc2O[C@@H](C)CCCCO[C@@H]1CN(C)S(=O)(=O)c1ccc(F)cc1 | inactive
24 | C[C@H]1CN([C@@H](C)CO)C(=O)Cc2cc(NC(=O)CCC(F)(F)F)ccc2O[C@@H]1CN(C)Cc1ccc(Oc2ccccc2)cc1 | inactive
25 | C[C@@H]1CCCCO[C@@H](CN(C)Cc2ccc(C(F)(F)F)cc2)[C@H](C)CN([C@H](C)CO)C(=O)c2cc(NC(=O)Cc3ccccc3)ccc2O1 | inactive
26 | CC(C)NC(=O)Nc1ccc2c(c1)C(=O)N([C@H](C)CO)C[C@@H](C)[C@@H](CN(C)S(=O)(=O)c1cn(C)cn1)OCCCC[C@H](C)O2 | inactive

Row | Structure (SMILES) | cytotoxicity call
27 | C[C@H]1CN([C@@H](C)CO)C(=O)Cc2cc(NC(=O)CCN3CCOCC3)ccc2O[C@@H]1CN(C)S(=O)(=O)c1cccs1 | inactive
28 | CCCC(=O)Nc1ccc2c(c1)OC[C@H](C)N(Cc1ccc(-c3ccccn3)cc1)C[C@@H](C)[C@H](OC)CN(C)C2=O | inactive
29 | COc1ccc(S(=O)(=O)N(C)C[C@H]2Oc3c(NS(=O)(=O)c4ccccc4)cccc3C(=O)N([C@H](C)CO)C[C@H]2C)cc1 | inactive
30 | CCOP(=O)(CC(=O)O[C@H]1[C@H](OC(=O)Nc2ccccc2-c2ccccc2)[C@H](OC(=O)Nc2ccccc2-c2ccccc2)[C@@H](OC)O[C@@H]1COC(=O)NCCCCCC(=O)NO)OCC | active
31 | C[C@@H]1CN([C@@H](C)CO)C(=O)Cc2cc(NS(=O)(=O)c3ccc(Cl)cc3)ccc2O[C@H]1CN(C)Cc1ccc(Oc2ccccc2)cc1 | active
32 | Cc1noc(C)c1NC(=O)N[C@H]1C=C[C@@H](CC(=O)NCCCN(C)C)O[C@H]1CO | inactive
33 | CC(=O)N1[C@@H]2Cn3c(ccc(-c4ccccc4)c3=O)[C@H]1[C@@H](C(=O)NCCCN1CCOCC1)[C@@H]2CO | inactive
34 | C[C@@H]1CCCCO[C@H](CN(C)C(=O)C2CCCCC2)[C@H](C)CN([C@@H](C)CO)C(=O)c2cc(NS(=O)(=O)c3cccs3)ccc2O1 | inactive
35 | C[C@H]1CN([C@@H](C)CO)C(=O)c2cccc(NC(=O)C3CC3)c2O[C@@H]1CN(C)C(=O)Nc1ccc2c(c1)OCO2 | inactive
36 | CCn1c(=O)c(-c2cc(NC(=O)Nc3ccccc3)c(F)cc2Br)cc2cnc(NC)cc21 | active
37 | Cc1ccc(S(=O)(=O)N(C)C[C@H]2OCCCC[C@@H](C)Oc3ccc(NC(=O)Cc4ccccc4)cc3C(=O)N([C@@H](C)CO)C[C@@H]2C)cc1 | inactive
38 | CCO[C@H]1OC(C(N)=O)=C[C@@H](C)[C@@H]1CCCO | inactive
39 | C[C@H]1CCCCO[C@@H](CN(C)C(=O)Nc2ccc(C(F)(F)F)cc2)[C@@H](C)CN([C@@H](C)CO)C(=O)c2cc(NC(=O)Nc3ccc(C(F)(F)F)cc3)ccc2O1 | inactive
40 | COc1ccc(NC(=O)Nc2ccc3c(c2)C(=O)N([C@@H](C)CO)C[C@H](C)[C@@H](CN(C)Cc2ccc(Cl)c(Cl)c2)OCCCC[C@@H](C)O3)cc1 | inactive
41 | C[C@@H]1CCCCO[C@H](CN(C)Cc2ccc(C(F)(F)F)cc2)[C@H](C)CN([C@H](C)CO)C(=O)c2cc(NC(=O)Nc3ccc4c(c3)OCO4)ccc2O1 | active
42 | C[C@@H]1CN([C@@H](C)CO)C(=O)CCCn2nncc2CO[C@@H]1CN(C)C(=O)Nc1ccc2c(c1)OCCO2 | inactive
43 | C[C@H](CO)N1C[C@H](C)[C@H](CN(C)S(=O)(=O)c2ccc(Cl)cc2)OCCCC[C@H](C)Oc2ccc(NC(=O)c3ccccc3)cc2C1=O | inactive
44 | C[C@@H]1CCCCO[C@H](CN(C)Cc2ccc(Cl)c(Cl)c2)[C@@H](C)CN([C@H](C)CO)C(=O)c2cc(NC(=O)C3CCCCC3)ccc2O1 | inactive
45 | COc1ccccc1C#Cc1cnc2c(c1)C(=O)N([C@H](C)CO)C[C@@H](C)[C@@H](CN(C)S(=O)(=O)c1cn(C)cn1)O2 | inactive
46 | C=CCOC(=O)[C@@H]1[C@H]2C(=O)O[C@H](c3ccccc3)[C@H](c3ccccc3)N2[C@H](c2ccc(OCCOC(=O)[C@H]3C[C@H]4C(=O)NCC(=O)N4[C@H]3c3ccc(O)cc3)cc2)[C@@]12C(=O)Nc1ccc(I)cc12 | inactive
47 | C[C@@H]1CN([C@@H](C)CO)C(=O)Cc2cc(NC(=O)Nc3ccc(C(F)(F)F)cc3)ccc2O[C@H]1CN(C)CC1CCCCC1 | active
48 | CN(C)C(=O)COC[C@]12COC[C@H]1CN(S(C)(=O)=O)C2 | inactive
49 | CC(C)NC(=O)Nc1ccc2c(c1)C(=O)N([C@H](C)CO)C[C@@H](C)[C@@H](CN(C)C(=O)C1CCCCC1)OCCCC[C@H](C)O2 | inactive
50 | Cc1noc(C)c1S(=O)(=O)Nc1ccc2c(c1)CC(=O)N([C@H](C)CO)C[C@@H](C)[C@H](CN(C)Cc1ccc3c(c1)OCO3)O2 | inactive
51 | C[C@@H](NC(=O)c1ccccc1)C(=O)NN | inactive
52 | CO[C@@H]1CN(C)C(=O)c2cc(NS(=O)(=O)c3cn(C)cn3)ccc2OC[C@@H](C)N(CC2CC2)C[C@H]1C | inactive
